Measured values from the supplement of paper PMC6555819.

What follows are sequences tested on PPARa:RXRa (NR concentration 270 nM, RXRa partner concentration 90 nM) (assay: PBM binding z-score (relative to random genomic background probes); higher = stronger binding; sequences stand for … in GC…GCGATTGACAGCGTAGAATGAAGG).
In short: (§1)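 On custom Agilent 4×180K arrays, double-stranded probes with 34-nt variable regions carried direct-repeat seeds, single-nucleotide variants, half-site ablations or random human genomic background. Ligand-free nuclear receptor dimers were applied for 1 h, and binding was read with antibodies against each partner (one per run). Binding z-scores come from regression-normalized fluorescence, with the random background probes as reference.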
Sequence CGAACGAAGGCATGAGTTGATAGCAAATGCCGAT has a PBM binding z-score of -0.568.
AGTCAAAGTTCAACTAGGTAACGTAAGATATGCT was tested, and the PBM binding z-score was 5.32.
In the case of CCTTCCGGGTCACGAGGTTATAGCACGACGAGCG, the PBM binding z-score is reported as 5.88.
With CCTACTGGGCCCAGGTCATTGATCAGTCAAAGCA the PBM binding z-score was 2.17.
In the case of CTACCAAGGTGAACAAGGTAGTTGATTACTATTC, the PBM binding z-score is reported as 1.19.
Sequence TCTATAAGTTGATTAGGGCAACCGAAACAGCGGA has a PBM binding z-score of 1.13.
CCTAGCAGGCCAATATGGGTCACTCAAGGCTTGA showed a PBM binding z-score of 3.05.
GCTCGGAGGCCAAGGTCAGAGCTTTGTCCGTAGA gave a PBM binding z-score of 1.85.
GCTATTAGATGAAAGGGCAACCGAATGATTCTCG showed a PBM binding z-score of 2.46.
With CCCACTGGGCCATCAGGTCATTGATATCAACGTT the PBM binding z-score was 2.74.
Sequence ACAGACAGGTGATGAAGGAAACTCAGGCTATCAT has a PBM binding z-score of 0.0161.
ACTAGTTGGTCAGCTGAGGTCACGCACAATTCGG gave a PBM binding z-score of 4.12.
With ATCTCTAGGTAACAAGTTCAGTTAAAGAGAGGAC the PBM binding z-score was 1.62.
CGTCAAAGTTCAACTAAGGTAACGTAAAGCACGC gave a PBM binding z-score of 5.14.
Sequence CCTAGCAGGCCAGGGCCACTCAAGCATTTCGCTT has a PBM binding z-score of -0.638.
With CCTACTGGGCCATCAGGTCTTTGATATCAACGTT the PBM binding z-score was 0.508.
Sequence AGTCAAAGTTCATCTAGGTAACGTCAGATATGCT has a PBM binding z-score of 4.87.
In the case of ACTAGCAGGCCAAGGGTCACTCATGATTAGTCCG, the PBM binding z-score is reported as 4.38.
For TCATATAGGTAAAGGTGAAAGTTGAACGATATGA, the PBM binding z-score was 4.3.
Sequence TGAATGAGTTTAAAGATCAGGGAACGTGGCGTCG has a PBM binding z-score of 0.791.
In the case of CGTCCACGGTCAATGCTAGGTCAGTGAAAGCATT, the PBM binding z-score is reported as 0.778.
CAAACTCGGTCACCGGAAGGTCAAAGTCCGCATG gave a PBM binding z-score of 4.39.
In the case of GCGACTGGGGCAAAGCGGGTTACCATAAGGTTGG, the PBM binding z-score is reported as 1.42.
AGAATGAGGTTATACGTAGATCAGGAAAGAAAGT was tested, and the PBM binding z-score was 3.08.
Work on ATATGTAGGTTAGCTGGGGCCATTCAGACTAGGC yielded a PBM binding z-score of 2.55.
TCTAGCAGGCCAGAGGGTCAATCAAGAGGTACGG showed a PBM binding z-score of 2.66.
With ACTTACGGGTCAACGAGGTGATAGCACGCGTATA the PBM binding z-score was 5.53.
For CCTACTGGGCCACGAAAGGTCATTGTTTCAGTGA, the PBM binding z-score was 4.61.
ATACCAAGGTGATCGTCAGGTCGTTGATACTAAC showed a PBM binding z-score of 0.892.
Work on CCGCCTAGGTCAGGGCCAGTATAGGAGGAACGTT yielded a PBM binding z-score of 2.15.
In the case of ATCTCTAGGTAACGTTCAGTGAAAGATCGATAGA, the PBM binding z-score is reported as 0.836.
For CATACAGGGTCAGGTAGGCCAGAGTAGGGACGGC, the PBM binding z-score was 4.2.
In the case of CATACAGGGTCAGCTAGGCCAGAGTAGGGACGGC, the PBM binding z-score is reported as 4.64.
ATAACGAGGGCAATGAGTTGATAGCACGGGTGGC showed a PBM binding z-score of 1.23.
CTTACAGGGTCAGCTAGGCCAGAGTAGGGACGGC was tested, and the PBM binding z-score was 4.25.
For TCTTGTAGATCAACAGGAGGTTACGAAAGATCGA, the PBM binding z-score was 1.55.
Sequence CCGCCTGGGGCAGAAAGGTTACCATACCATCCGG has a PBM binding z-score of 1.59.
ATGGAAAGGTCGACGAGGTGAGTATACACCGTTT was tested, and the PBM binding z-score was 4.12.
With TCTTGTAGATCAATAGAGGTTACGAAAGTGCGCT the PBM binding z-score was 2.12.
For TCTATTAGTTGAAGGGCAACTGACGAGTCCGTTT, the PBM binding z-score was 1.09.

Each sequence was assayed on PPARg:RXRa (NR concentration 180 nM, RXRa partner concentration 90 nM) in the same assay as above.
In short: as §1
Work on CGAACGAAGGCATGAGTTGATAGCAAATGCCGAT yielded a PBM binding z-score of 0.575.
Work on AGTCAAAGTTCAACTAGGTAACGTAAGATATGCT yielded a PBM binding z-score of 7.34.
Sequence CCTTCCGGGTCACGAGGTTATAGCACGACGAGCG has a PBM binding z-score of 7.46.
For CCTACTGGGCCCAGGTCATTGATCAGTCAAAGCA, the PBM binding z-score was 0.602.
In the case of CTACCAAGGTGAACAAGGTAGTTGATTACTATTC, the PBM binding z-score is reported as 0.675.
TCTATAAGTTGATTAGGGCAACCGAAACAGCGGA showed a PBM binding z-score of 0.429.
Work on CCTAGCAGGCCAATATGGGTCACTCAAGGCTTGA yielded a PBM binding z-score of 1.57.
Sequence GCTCGGAGGCCAAGGTCAGAGCTTTGTCCGTAGA has a PBM binding z-score of 0.0755.
For GCTATTAGATGAAAGGGCAACCGAATGATTCTCG, the PBM binding z-score was 3.72.
Sequence CCCACTGGGCCATCAGGTCATTGATATCAACGTT has a PBM binding z-score of 2.87.
ACAGACAGGTGATGAAGGAAACTCAGGCTATCAT was tested, and the PBM binding z-score was 0.66.
ACTAGTTGGTCAGCTGAGGTCACGCACAATTCGG showed a PBM binding z-score of 2.12.
Sequence ATCTCTAGGTAACAAGTTCAGTTAAAGAGAGGAC has a PBM binding z-score of 1.48.
Work on CGTCAAAGTTCAACTAAGGTAACGTAAAGCACGC yielded a PBM binding z-score of 5.22.
CCTAGCAGGCCAGGGCCACTCAAGCATTTCGCTT was tested, and the PBM binding z-score was -0.367.
In the case of CCTACTGGGCCATCAGGTCTTTGATATCAACGTT, the PBM binding z-score is reported as 0.773.
For AGTCAAAGTTCATCTAGGTAACGTCAGATATGCT, the PBM binding z-score was 6.42.
Sequence ACTAGCAGGCCAAGGGTCACTCATGATTAGTCCG has a PBM binding z-score of 7.52.
TCATATAGGTAAAGGTGAAAGTTGAACGATATGA was tested, and the PBM binding z-score was 5.92.
TGAATGAGTTTAAAGATCAGGGAACGTGGCGTCG was tested, and the PBM binding z-score was 0.824.
In the case of CGTCCACGGTCAATGCTAGGTCAGTGAAAGCATT, the PBM binding z-score is reported as -0.0965.
In the case of CAAACTCGGTCACCGGAAGGTCAAAGTCCGCATG, the PBM binding z-score is reported as 3.62.
GCGACTGGGGCAAAGCGGGTTACCATAAGGTTGG gave a PBM binding z-score of 1.15.
In the case of AGAATGAGGTTATACGTAGATCAGGAAAGAAAGT, the PBM binding z-score is reported as 2.02.
ATATGTAGGTTAGCTGGGGCCATTCAGACTAGGC showed a PBM binding z-score of 3.09.
Work on TCTAGCAGGCCAGAGGGTCAATCAAGAGGTACGG yielded a PBM binding z-score of 1.61.
In the case of ACTTACGGGTCAACGAGGTGATAGCACGCGTATA, the PBM binding z-score is reported as 5.36.
Work on CCTACTGGGCCACGAAAGGTCATTGTTTCAGTGA yielded a PBM binding z-score of 4.26.
ATACCAAGGTGATCGTCAGGTCGTTGATACTAAC gave a PBM binding z-score of 0.38.
In the case of CCGCCTAGGTCAGGGCCAGTATAGGAGGAACGTT, the PBM binding z-score is reported as 0.674.
Work on ATCTCTAGGTAACGTTCAGTGAAAGATCGATAGA yielded a PBM binding z-score of 0.58.
With CATACAGGGTCAGGTAGGCCAGAGTAGGGACGGC the PBM binding z-score was 3.15.
CATACAGGGTCAGCTAGGCCAGAGTAGGGACGGC was tested, and the PBM binding z-score was 3.58.
With ATAACGAGGGCAATGAGTTGATAGCACGGGTGGC the PBM binding z-score was 1.8.
CTTACAGGGTCAGCTAGGCCAGAGTAGGGACGGC was tested, and the PBM binding z-score was 2.76.
In the case of TCTTGTAGATCAACAGGAGGTTACGAAAGATCGA, the PBM binding z-score is reported as 0.26.
CCGCCTGGGGCAGAAAGGTTACCATACCATCCGG showed a PBM binding z-score of 0.804.
ATGGAAAGGTCGACGAGGTGAGTATACACCGTTT gave a PBM binding z-score of 2.69.
TCTTGTAGATCAATAGAGGTTACGAAAGTGCGCT gave a PBM binding z-score of 0.4.
TCTATTAGTTGAAGGGCAACTGACGAGTCCGTTT gave a PBM binding z-score of 0.086.
